Laboratory results taken from PubChem BioAssay (NCATS).
Inconclusive results are not listed. Active and inactive are the calls of the source. Calls follow the shape of the full dose curve. Bridge positions count the residues as written; N and C are the ends. Square brackets hold non-standard residues; d marks the D form. Peptide text beside a SMILES is read from it. hArg = N=C(N)NCCCC[C@H](N)C(=O)O; Mpa = O=C(O)CCS

What was measured:
[1] = Primary qHTS for inhibitors of SARS-S pseudo-typed particle cell entry (AID 1479145); also: nearly all actives have a fitted effect of over 45% in size
[2] = Primary qHTS for Huh7 cytotoxicity: counterscreen for inhibitors of MERS-S pseudotyped particle cell entry (AID 1479147)
[3] = Primary qHTS for inhibitors of MERS-S pseudo-typed particle cell entry (AID 1479149); also: nearly all actives have a fitted effect of over 60% in size
[4] = Primary qHTS for Vero E6 cytotoxicity: counterscreen for inhibitors of SARS-S pseudo-typed particle cell entry (AID 1479150)
[5] = Confirmatory qHTS for VERO E6 Cytotoxicity Assay: Counterscreen for SARS-CoV-2 CPE Assay (AID 1508605); also: series mostly up to about 20 µM; nearly all actives have a fitted effect of over 60% in size

Measured: Potency

C/C(=N/NC(=O)c1ccncc1)C(=O)O
inactive: [1] | [2] | [3] | [4]

C[N+](C)(C)CCCCCCCCCC[N+](C)(C)C
inactive: [1] | [2] | [3] | [4]

C[C@]12CC[C@@H]3c4ccc(O)cc4CC[C@H]3[C@@H]1C[C@@H](O)[C@@H]2O
inactive: [1] | [2] | [3] | [4]

CCC1Nc2cc(Cl)c(S(N)(=O)=O)cc2S(=O)(=O)N1 (stereo unspecified)
inactive: [1] | [2] | [3] | [4]

Cc1ncc(CSSCc2cnc(C)c(O)c2CO)c(CO)c1O
inactive: [1] | [2] | [3] | [4]

CCOC(=O)n1ccn(C)c1=S
inactive: [1] | [2] | [3] | [4]

CC1(C)O[C@@H]2C[C@H]3[C@@H]4C[C@H](F)C5=CC(=O)CC[C@]5(C)[C@H]4[C@@H](O)C[C@]3(C)[C@]2(C(=O)CO)O1
inactive: [1] | [2] | [3] | [4]

CC(C)C(=O)OCc1cccc(OC(=O)[C@@H]2N3C(=O)[C@@H](NC(=O)Cc4ccccc4)[C@H]3SC2(C)C)c1
inactive: [1] | [2] | [3] | [4]

Brc1c(NC2=NCCN2)ccc2nccnc12
inactive: [1] | [2] | [3] | [4]

COc1ccc(CN(CCN(C)C)c2ncccn2)cc1
inactive: [1] | [2] | [3] | [4]

Cc1cc(O)c(C(C)C)cc1Cl
inactive: [1] | [2] | [3] | [4]

C=CCCCCCCCCC(=O)O
inactive: [1] | [2] | [3] | [4]

Cc1cc(C(C)(C)C)c(O)c(C)c1CC1=NCCN1
inactive: [1] | [2] | [3] | [4]

O=S1(=O)OC(c2ccc(O)cc2)(c2ccc(O)cc2)c2ccccc21
inactive: [1] | [2] | [3] | [4]

NC(=O)[C@@H]1CSSCCC(=O)N[C@@H](CCCCN=C(N)N)C(=O)NCC(=O)N[C@@H](CC(=O)O)C(=O)N[C@@H](Cc2c[nH]c3ccccc23)C(=O)N2CCC[C@H]2C(=O)N1 ([Mpa][hArg]GDWPC-NH2; disulfide 1-7)
inactive: [1] | [2] | [3] | [4]

O=C(CCCCC(=O)Nc1c(I)cc(I)c(C(=O)O)c1I)Nc1c(I)cc(I)c(C(=O)O)c1I
inactive: [1] | [2] | [3] | [4]

CCOC(=O)[C@H](CCc1ccccc1)N[C@H]1CS[C@H](c2cccs2)CN(CC(=O)O)C1=O
inactive: [1] | [2] | [3] | [4]

N[C@H](Cc1c[nH]c2ccccc12)C(=O)O
inactive: [1] | [2] | [3] | [4]

Cc1cc(=O)oc2cc(O)ccc12
inactive: [1] | [2] | [3] | [4]

CCOC(=O)OC(C)OC(=O)[C@@H]1N2C(=O)[C@@H](NC(=O)[C@H](N)c3ccccc3)[C@H]2SC1(C)C (stereo partly specified)
inactive: [1] | [2] | [3] | [4]

CC(C)(C)C(=O)C(Oc1ccc(Cl)cc1)n1ccnc1 (stereo unspecified)
inactive: [1] | [2] | [3] | [4]

COc1cc(O)c(C(=O)c2ccccc2)cc1S(=O)(=O)O
inactive: [1] | [2] | [3] | [4]

O=C(Nc1ccc([N+](=O)[O-])cc1)Nc1ccc([N+](=O)[O-])cc1
inactive: [1] | [2] | [3] | [4]

CCNC(=O)NCCCOc1cccc(CN2CCCCC2)c1
inactive: [1] | [2] | [3] | [4]

O=C(O)CCC(=O)c1ccc(-c2ccccc2)cc1
inactive: [1] | [2] | [3] | [4]

CC1=C(CC(=O)O)c2cc(F)ccc2/C1=C\c1ccc(S(C)=O)cc1 (stereo unspecified)
inactive: [1] | [2] | [3] | [4]

CCC(=O)Oc1ccc2c(c1)CC[C@@H]1[C@@H]2CC[C@@]2(C)[C@H]1C[C@@H](OC(=O)CC)[C@@H]2OC(=O)CC
inactive: [1] | [2] | [3] | [4]

CCN1CCCC(OC(=O)C(c2ccccc2)c2ccccc2)C1 (stereo unspecified)
inactive: [1] | [2] | [3] | [4]

COc1cc(OC)cc(OC)c1
inactive: [1] | [2] | [3] | [4]

NS(=O)(=O)c1cc2c(cc1Cl)NC(CSCc1ccccc1)=NS2(=O)=O
inactive: [1] | [2] | [3] | [4]

CC[N+]1(CC)CCC(=C(c2ccccc2)c2ccccc2)C1C (stereo unspecified)
inactive: [1] | [2] | [3] | [4]

CO/N=C(/C(=O)N[C@@H]1C(=O)N2C(C(=O)O)=C(Cn3nnc(C)n3)CS[C@H]12)c1csc(N)n1
inactive: [1] | [2] | [3] | [4]

C[C@]12CC[C@@H]3c4ccc(O)cc4CC[C@H]3[C@@H]1CC[C@@H]2OC(=O)CCC1CCCC1
inactive: [1] | [2] | [3] | [4]

CN(CCCN1c2ccccc2CCc2ccccc21)CC(=O)c1ccc(Cl)cc1
inactive: [1] | [2] | [3] | [4]

C[C@@H]1C[C@H]2[C@@H]3CCC4=CC(=O)C=C[C@]4(C)[C@@]3(F)[C@@H](O)C[C@]2(C)[C@@]1(O)C(=O)COC(=O)c1ccncc1
inactive: [1] | [2] | [3] | [4]

Cc1[nH]c(C)c(Cl)c(=O)c1Cl
inactive: [1] | [2] | [3] | [4]

NC(=O)CCCCC1CCSS1 (stereo unspecified)
inactive: [1] | [2] | [3] | [4]

CO[C@]1(NC(=O)CSC(F)F)C(=O)N2C(C(=O)O)=C(CSc3nnnn3CCO)CO[C@H]21
inactive: [1] | [2] | [3] | [4]

O=C(O)CCNC(=O)c1ccccc1
inactive: [1] | [2] | [3] | [4]

Nc1ccc(N=Nc2ccccc2)c(N)n1
inactive: [1] | [2] | [3] | [4]

CC(=O)N(CC(O)CN(C(C)=O)c1c(I)c(C(=O)NCC(O)CO)c(I)c(C(=O)NCC(O)CO)c1I)c1c(I)c(C(=O)NCC(O)CO)c(I)c(C(=O)NCC(O)CO)c1I (stereo unspecified)
inactive: [1] | [2] | [3] | [4]

COc1ccc2c(c1OC)C(=O)O[C@@H]2[C@H]1c2c(cc3c(c2OC)OCO3)CCN1C
inactive: [1] | [2] | [3] | [4]

CC(C)=CCOc1ccc(/C=C/C(=O)c2ccc(OCC=C(C)C)cc2OCC(=O)O)cc1
inactive: [1] | [2] | [3] | [4]

Cc1ccc(Nc2c(F)cccc2Cl)c(CC(=O)O)c1
inactive: [1] | [2] | [3] | [4]

Cc1c(N(C)C)c(=O)n(-c2ccccc2)n1C
inactive: [1] | [2] | [3] | [4]

N#Cc1cc(NC(=O)C(=O)O)c(Cl)c(NC(=O)C(=O)O)c1
inactive: [1] | [2] | [3] | [4]

O=c1[nH]cnc2c1ncn2[C@@H]1O[C@H](CO)[C@@H](O)[C@H]1O
inactive: [1] | [2] | [3] | [4]

CC1(C)O[C@@H]2C[C@H]3[C@@H]4CCC5=CC(=O)CC[C@]5(C)[C@@]4(F)[C@@H](O)C[C@]3(C)[C@]2(C(=O)CCl)O1
inactive: [1] | [2] | [3] | [4]

C=CC[N+]1([C@H]2C[C@H]3[C@@H]4CC[C@H]5C[C@H](OC(C)=O)[C@@H](N6CCCCC6)C[C@]5(C)[C@H]4CC[C@]3(C)[C@H]2OC(=O)CC)CCCCC1
inactive: [1] | [2] | [3] | [4]

CCOC(=O)c1ccc(NC(=O)CN2CCCCC2)cc1
inactive: [1] | [2] | [3] | [4]

CC(=O)OCC(=O)[C@@]12N=C(C)O[C@@H]1C[C@H]1[C@@H]3CCC4=CC(=O)C=C[C@]4(C)[C@H]3[C@@H](O)C[C@@]12C
inactive: [1] | [2] | [3] | [4]

Cc1cccc(CN2CCN(C(c3ccccc3)c3ccc(Cl)cc3)CC2)c1 (stereo unspecified)
inactive: [1] | [2] | [3] | [4]

CCCCC(=O)O[C@]1(C(=O)CO)[C@@H](C)C[C@H]2[C@@H]3CCC4=CC(=O)C=C[C@]4(C)[C@@]3(F)[C@@H](O)C[C@@]21C
inactive: [1] | [2] | [3] | [4]

CC(=O)OCC(=O)[C@@]1(O)CC[C@H]2[C@@H]3CCC4=CC(=O)C=C[C@]4(C)[C@H]3[C@@H](O)C[C@@]21C
inactive: [1] | [2] | [3] | [4]

C/C=C/c1ccc(O)c(OC)c1
inactive: [1] | [2] | [3] | [4]

CC(=O)OC[C@H]1O[C@@](COC(C)=O)(O[C@H]2O[C@H](COC(C)=O)[C@@H](OC(C)=O)[C@H](OC(C)=O)[C@H]2OC(C)=O)[C@@H](OC(C)=O)[C@@H]1OC(C)=O
inactive: [1] | [2] | [3] | [4]

C=CCOc1ccccc1OCC(O)CNC(C)C (stereo unspecified)
inactive: [1] | [2] | [3] | [4]

CC1=C(C)C(=O)C(C(CCCCCC(=O)O)c2ccccc2)=C(C)C1=O (stereo unspecified)
inactive: [1] | [2] | [3] | [4]

CC1(C)OC[C@@H](COC(=O)CCc2ccc(OC[C@@H](O)CNCCNC(=O)N3CCOCC3)cc2)O1
inactive: [1] | [2] | [3] | [4]

Cc1ccc(C(C)OC(=O)C2(C)CCC(C(=O)O)C2(C)C)cc1 (stereo unspecified)
inactive: [1] | [2] | [3] | [4]

c1ccc([C@H]2CN3CCSC3=N2)cc1
inactive: [1] | [2] | [3] | [4]

Cc1ccc2c(Cl)cc(Cl)c(O)c2n1
inactive: [1] | [2] | [3] | [4]

COc1ccccc1N1CCN(CCCNc2cc(=O)n(C)c(=O)n2C)CC1
inactive: [1] | [2] | [3] | [4]

CC(C)c1cc2c(cc1S(=O)(=O)O)[C@@]1(C)CCC[C@@](C)(C(=O)O)[C@@H]1CC2
inactive: [1] | [2] | [3] | [4]

CC(=O)Oc1ccc2c(c1)CC[C@@H]1[C@@H]2CC[C@]2(C)[C@@H](O)CC[C@@H]12
inactive: [1] | [2] | [3] | [4]

CCOC(=O)[C@H](CCc1ccccc1)N[C@H]1CCc2ccccc2N(CC(=O)O)C1=O
inactive: [5]
